Compound activity: PubChem BioAssay, National Center for Advancing Translational Sciences (NCATS)
HCMV inh = human cytomegalovirus inhibition | AID 1259415 | 410,000 tested, 4.5% active | HFF cells, HCMV-luciferase reporter, 72 h; active compounds read low | activity change, negative = inhibition, % at 57.5 µM; in the data active means activity change below about -60%; inconclusive means no clear call, values can overlap the other calls; inactive means above about -39%
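Inhibition of viral replication was scored as loss of reporter luminescence in HFFs infected with HCMV-luciferase (MOI 1 PFU/cell) for 72 h; compounds tested at 2 doses, normalized to buffer and Salinomycin controls.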
MARV entry inh = blocks Marburg virus binding to or entry into cells; AID 540276; 300,000 tested, 1.8% active; Marburg virus pseudotyped entry inhibition, cell reporter; Potency, µM (titrated, usually from 37.8 µM), for the others: top-dose activity change, negative = inhibition, most hits filed as inhibitors; calls by dose curve; tested in HEK293 cells; further: potency means the concentration at half of the fitted maximal effect
LASV entry inh = inhibitors of Lassa virus binding or cell entry. Lassa virus pseudotype entry inhibition, cell reporter. Potency, µM (highest dose often 37.9 µM), without a hit: at the highest dose activity change, negative = inhibition, hits mostly inhibitors. 300,000 tested, 1.2% active; calls by dose curve; tested in HEK293 cells; further: potency means the concentration at half of the fitted maximal effect; nearly all actives have a fitted effect of over 50% in size
FMDV inh = blocks foot and mouth disease virus; 410,000 tested, 1.2% active; Potency, µM (titrated, usually from 57.9 µM), for the others: at the top dose activity change, negative = inhibition, actives largely listed as inhibitors; FMDV antiviral cell-based qHTS; AID 1159524; calls by dose curve; tested in HEK293T cells; further: read-out not given here; potency means the concentration at half of the fitted maximal effect; nearly all actives have a fitted effect of over 45% in size
* = called active by the depositor; ! = a repeat was not active; [ ] = dose if it differs, or a comment. Compounds with a hit are over-represented: about 6.2% of the library has one in this group of screens. On the % scale 0 is the no-effect control and ±100 the full control effect.

`O=C(N/N=C/c1ccc(O)cc1)c1[nH]c2ccc(Br)cc2c1-c1ccccc1` gave HCMV inh -93.8*, MARV entry inh inconclusive, LASV entry inh inconclusive and FMDV inh -18.6%.
For O=C(NCCc1c[nH]c2ccccc12)/C(=C\c1cccnc1)NC(=O)c1ccco1 the results were HCMV inh -9.9, MARV entry inh inconclusive, LASV entry inh -5.1% and FMDV inh -26.5%.
`Cc1cc2ccccn2c1C(=O)c1cc([N+](=O)[O-])cc([N+](=O)[O-])c1` gave HCMV inh inconclusive, MARV entry inh -10.7%[46.1 µM], LASV entry inh -9.4% and FMDV inh inconclusive.
CCOC(=O)c1cnc2ccc(OCC)cc2c1NCc1ccccc1OC was read as HCMV inh -69.9*, MARV entry inh inconclusive, LASV entry inh 8.91µM* and FMDV inh 17.8µM*.
For O=C1NC(=O)/C(=C/c2cccc(O)c2)N1 the results were HCMV inh -7.9 and FMDV inh 3.0%.
For CCOC(=O)c1sc2nc(-c3cccnc3)ccc2c1N the results were HCMV inh -4.5, MARV entry inh inconclusive, LASV entry inh 6.31µM* and FMDV inh -29.8%.
COc1cc(CN(C(=O)c2ccccc2[N+](=O)[O-])c2ccccn2)cc(OC)c1OC was read as HCMV inh -3.7, MARV entry inh -39.7%[46.1 µM], LASV entry inh -2.2%[46.1 µM] and FMDV inh -10.6%.
O/N=C/c1ccc2ccccc2n1 was read as HCMV inh 96.7, MARV entry inh inconclusive, LASV entry inh 19.5% and FMDV inh 0.0%.
`Cc1nc(N2CCN(S(=O)(=O)c3ccccc3C#N)CC2)c2c(-c3ccccc3)csc2n1` gave HCMV inh -73.8* and FMDV inh inconclusive.
`Cc1cc(Oc2ccc3c(-c4ccccn4)noc3n2)ccc1F` gave HCMV inh 54.8.
Screening CCOC(=O)c1[nH]c2c(c1Cc1ccccc1)C(=O)CC(c1ccc(Cl)cc1)C2 (stereo not given) returned HCMV inh -26.3, MARV entry inh inconclusive, LASV entry inh -5.1%[46.1 µM] and FMDV inh -6.1%.
For Cc1c(C)n(CCc2ccccc2)c2ncnc(NCCCN(C)C)c12 the results were HCMV inh inconclusive, MARV entry inh 8.91µM*, LASV entry inh 2.6%[46.1 µM] and FMDV inh -22.9%.
`C1COC(NC(C2CC2)C2CC2)=N1` gave HCMV inh -24.5, MARV entry inh 11.2µM*!, LASV entry inh -3.3% and FMDV inh -14.0%.
CN(C)CCN(Cc1ccccc1)S(=O)(=O)c1ccc(-c2cc(C(F)(F)F)on2)s1 was read as HCMV inh -100.0*, LASV entry inh -6.9%[46.1 µM] and FMDV inh -22.5%.
`Cc1ccc(C)c(Cn2c(=O)cc(C)c3c(C)nn(C)c32)c1` gave HCMV inh -10.5, LASV entry inh inconclusive and FMDV inh inconclusive.
O=C(N/N=C/c1c[nH]c2ccccc12)c1[nH]c2ccc(Br)cc2c1-c1ccccc1 was read as HCMV inh -86.1*, MARV entry inh inconclusive, LASV entry inh inconclusive and FMDV inh inconclusive.
Screening CCOC(=O)C1=C[C@@H](C(C)(C)C)N(S(=O)(=O)c2ccc([N+](=O)[O-])cc2)[C@H]1c1ccccc1 returned HCMV inh -74.6* and FMDV inh inconclusive.
Screening COc1ccc(C2=CC(c3ccc(OC)c(OC)c3)c3c(c4ccccc4oc3=O)O2)cc1OC (stereo not given) returned HCMV inh -64.4* and FMDV inh -27.7%.
CCn1c(=O)n(C2=C(CO)CN(CC3CCCCCCC3)CC2)c2ccccc21 was read as FMDV inh -15.1%.
For COc1ccc(NC(=O)N2CCCC3(CCN(C(=O)c4c(C)noc4C)CC3)C2)cc1 the results were FMDV inh 4.1%.
CCN(C(=O)Cn1nc(Cc2ccncc2)c2ccccc2c1=O)c1ccc(OC)cc1 was read as HCMV inh -20.5, MARV entry inh inconclusive, LASV entry inh 11.6%[46.1 µM] and FMDV inh -9.0%.
Screening COc1cc(C2c3cc4c(cc3OC(N3CCCCC3)C2C)OCO4)cc(OC)c1O (stereo not given) returned HCMV inh -5.0, MARV entry inh -24.5%, LASV entry inh inconclusive and FMDV inh -19.3%.
COc1ccc(-c2nnc(NC(=O)c3ccc([N+](=O)[O-])o3)o2)c(OC)c1 was read as HCMV inh -94.0*, MARV entry inh -14.0%, LASV entry inh 7.6% and FMDV inh -26.9%.
Screening Cc1ccc(NC(=S)NCCc2ccccc2)nc1 returned HCMV inh -115.0*, MARV entry inh -2.6%[46.1 µM], LASV entry inh -0.1%[46.1 µM] and FMDV inh -0.1%.
For O=C(NCCN1CCC(n2c(=O)[nH]c3ccccc32)CC1)c1cc(F)cc(F)c1 the results were HCMV inh -27.2 and FMDV inh -17.1%.
Screening Ic1ccccc1CN[C@@H]1C2CCN(CC2)[C@@H]1C(c1ccccc1)c1ccccc1 returned HCMV inh -98.6* and FMDV inh inconclusive.
Screening Cc1cccc(OCC(=O)Nc2ccc3c(c2)N(C)C(=O)c2ccccc2S3)c1 returned HCMV inh 6.5, LASV entry inh inconclusive and FMDV inh -7.5%.
For Cc1cc2c(c3oc(=O)c4ccccc4c13)CN(Cc1ccc(F)cc1)CO2 the results were HCMV inh 1.7, MARV entry inh -5.3%[46.1 µM], LASV entry inh 13.7%[46.1 µM] and FMDV inh -17.4%.
For COc1ccc(-c2nc3cc(F)ccc3nc2C(=O)Nc2c(C)cccc2C)cc1 the results were HCMV inh 15.8.
`CCN(CC)S(=O)(=O)c1cccc(C(=O)c2c(C)cc3ccccn23)c1` gave HCMV inh -21.7, MARV entry inh inconclusive, LASV entry inh -0.4% and FMDV inh inconclusive.
Screening S=C(NCCc1ccccc1)Nc1ccc(Nc2ccccc2)cc1 returned HCMV inh -27.4, MARV entry inh inconclusive, LASV entry inh inconclusive and FMDV inh -7.7%.
`CC(=O)NNC(=O)c1[nH]c2ccc(Cl)cc2c1-c1ccccc1` gave HCMV inh -3.5 and FMDV inh -1.1%.
`COc1ccc(CN([C@H](CO)CC(C)C)S(=O)(=O)N(Cc2ccccc2)[C@H](CO)CC(C)C)cc1` gave HCMV inh -89.1* and FMDV inh inconclusive.
`COc1cc(C(=O)OCc2cc(=O)oc3c(C)c(C)ccc23)ccc1OC(F)F` gave HCMV inh -64.9*, MARV entry inh 0.0%[46.1 µM], LASV entry inh inconclusive and FMDV inh -21.6%.
O=C(c1ccc(S(=O)(=O)N2CCCCC2)cc1)N1CCN(CCN2C(=O)c3cccc4cccc(c34)C2=O)CC1 was read as HCMV inh inconclusive, MARV entry inh inconclusive, LASV entry inh 4.4% and FMDV inh 15.8µM*.
Screening O/C(=C\c1ccc2ccccc2n1)c1ccncc1 returned HCMV inh -101.2* and FMDV inh -6.1%.
Screening OC(c1cccc(Cl)c1)c1nc(-c2ccoc2)cs1 (stereo not given) returned HCMV inh 39.1 and FMDV inh -18.9%.
For CCOc1ccc(NC(=O)CSc2nc3ccsc3c(=O)n2CCCCCC(=O)O)cc1 the results were HCMV inh active!, LASV entry inh -24.0%[46.1 µM] and FMDV inh -0.9%.
Screening COc1ccc(NC(=O)c2cc3c(-c4ccccc4F)nn(C)c3s2)c(OC)c1 returned HCMV inh -17.6, MARV entry inh 8.9%[46.1 µM], LASV entry inh -27.1%[46.1 µM] and FMDV inh 0.0%.
